Out of some 48,000 compounds screened, about 13,000 (27%) showed an effect of 50% or more. Some of the results follow.
Test system: Wolbachia pipientis
Assay: Anti-Wolbachia Cell-Based Screen
Assay type: functional
Set-up: scale not given: in the data most compounds retested in dose-response had high values
Conditions: 5 µM

SMILES | Percent Effect
CC(C)C1Nc2ccccc2C(=O)N1CC(=O)Nc1nc2c(s1)CCC2 (configuration not stated) | 128.1%
O=C(CCS(=O)(=O)c1ccccc1)NC1CCOC2(CCOCC2)C1 (configuration not stated) | 92.28%
Cc1csc(CN2CCC[C@]3(C[C@H](OCC4CC4)CO3)C2)n1 | 94.91%
Cc1ccc(CN(C)C(=O)c2cccc(NC(N)=O)c2)o1 | -0.4854%
CCn1cc(NC(=O)C2CCN(Cc3ccccc3C#N)CC2)cn1 | 4.672%
CCc1ncc(-c2cn(CCSc3ncn[nH]3)nn2)cn1 | -12.01%
CC(C)N(CC1CCCN(CC(N)=O)C1)C(=O)OC(C)(C)C (configuration not stated) | 12.71%
Cc1c(C(=O)N2CCCC2c2cnn(C)c2)nnn1-c1ccccc1 (configuration not stated) | -1.391%
Cc1nccn1CCC(=O)N1CCCN(CCCc2ccccc2)CC1 | 9.498%
CCS(=O)(=O)N1CCOC2(CCCN(c3ccc(C)nn3)C2)C1.O=C(O)C(F)(F)F (configuration not stated) | 0.7716%
CC(=O)N1C[C@H](NS(=O)(=O)N2CCCC2)[C@@H](c2ccc(C)o2)C1 | -3.445%
Cc1nn(CCO)c(C)c1CNC1CCOc2ccccc21.Cl (configuration not stated) | -2.726%
CCc1ncnc2c1CCN(Cc1ccccn1)CC2.O=C(O)C(F)(F)F.O=C(O)C(F)(F)F | 16.56%
Cn1ccc(C(=O)Nc2cccc(-c3ccc4c(c3)CCO4)n2)cc1=O | -14.88%
CCNC(=O)[C@@H]1C[C@H](NC(=O)c2cncnc2C)CN1CCCSC | -8.18%
Cn1cnc2c1CCN(C(C(=O)N1CCCCC1)c1ccccc1)C2 (configuration not stated) | 18.33%
CN1CCC(N2CC[C@@H]3[C@@H](CCC(=O)N3CCC3=CCCCC3)C2)CC1 | -18.13%
O=C(N1CCN(c2ccccc2O)CC1)C1(O)Cc2ccccc2C1 | -7.176%
CCC(CC)N(Cc1cc(=O)n(C)c(=O)n1C)C1CC1 | -2.422%
COCC(=O)Nc1cnc(N2CCCC2)nc1 | -4.633%
COCCOc1ccnc(-c2noc([C@@H]3CCCN3C3CCC3)n2)c1 | -11.59%
COCCn1ccc2ccc(C(=O)N3CCN(C(C)=O)CC3)cc21 | 108.9%
CNC(=O)N1CCOCC1c1c(C)nn(C)c1C (configuration not stated) | -10.34%
O=C(O)C1(Cc2ccccc2Cl)CCN(c2ncccn2)CC1 | 4.771%
COc1ccnc(CN2CCC(O)(c3ccc(C)cn3)CC2)c1OC | -7.822%
Cc1ccc(OC2(C(=O)O)CCN(C(=O)c3cccc(F)c3)CC2)cn1 | 1.243%

SMILES | Percent Effect
CC(C)n1cnnc1Cn1c(=O)ccc2ccccc21 | -18.72%
CC(=O)Nc1ccc(Cl)c(C(=O)N(C)Cc2nc(C)c[nH]2)c1 | -7.642%
CC(=O)N1CCCC(c2ccnc(Nc3cnccn3)n2)C1 (configuration not stated) | 113.3%
CN1CCN(C2CCN(CCOc3ccccc3F)CC2)C1=O | 107.7%
O=C(N[C@]12CC1CN(C(=O)c1ccco1)C2)c1ccoc1 (some centres not stated) | -22.61%
O=C(CCc1ccsc1)NCc1ccnc(OC2CCOCC2)c1 | -13.16%
CC(=O)NCC(=O)N1Cc2cc(C#N)ccc2C1c1cnco1 (configuration not stated) | -4.617%
COc1ncccc1C(=O)NC1CCOc2ccccc21 (configuration not stated) | 117.1%
CCc1cc(N2CCC(NCCc3ccccc3F)CC2)nc(C)n1 | 82.1%
COc1ccccc1C1(O)CCCN(C(=O)c2csc(C(C)=O)c2)C1 (configuration not stated) | 80.49%
CCc1cc(NC2CCN(CC(N)=O)CC2)nc(N2CCCCC2)n1 | 3.351%
CN(CC(C)(C)O)C(=O)Nc1ccc(F)c(-n2cccc2)c1 | 2.422%
O=C(NCC1CC1)[C@H]1C[C@H]2OCC[C@H]2N(Cc2ccsc2)C1 | -7.335%
COc1ccccc1N1CCN(CC[C@H](O)c2ccccc2)CC1=O | -5.081%
CC(C)C(CCO)NC(=O)Nc1cc(F)ccc1-n1cccn1 (configuration not stated) | 1.933%
c1ccc2c(c1)COC1(CCCC1)N2 | 105.5%
OCC1CCCCN1CCn1ccnc1-c1ccc2c(c1)OCCO2 (configuration not stated) | 3.348%
Cc1cc(C(=O)N2CCNC(c3ccccc3)C2)c2ccc(F)cc2n1 (configuration not stated) | 81.03%
Cn1cccc1C(=O)N1CCC2(CC1)CCN2S(C)(=O)=O | -0.7561%
Cn1cccc1C(=O)N1CCCCC12CC(=O)N(c1cccnc1)C2.O=C(O)C(F)(F)F (configuration not stated) | -1.407%
O=C(c1cccc(Cl)c1)N1CCCC(Nc2ccc(F)cc2)C1 (configuration not stated) | -14.25%
COc1cc(C(=O)N2CCCC(n3cncn3)C2)ccc1C (configuration not stated) | 123.7%
O=C(c1cscn1)N(CCCO)S(=O)(=O)c1cccs1 | 7.908%
Cc1cc(F)cc(S(=O)(=O)NCCCN2CCC(O)CC2)c1 | 17.75%
CC(C)(C)n1ccc(C(=O)N2CCCC(c3ccc(C(=O)O)cc3)C2)c1 (configuration not stated) | -5.053%
COc1ccc(CNC2CCN(c3ccccc3)C2)c(OC)c1OC (configuration not stated) | -16.13%

Source: ChEMBL document CHEMBL3988442, “University of Dundee, Small-Polar-MMV Screening Library” (2021)
